This test in a line: NALP1 inflammasome inhibitors in reconstituted yeast, colorimetric, S. cerevisiae, triplicate retest (AID 2071). Particulars: S. cerevisiae NALP1/ASC/caspase-1 growth, X-gal OD620, 72 h, stronger effect = higher value.

Structures are written as SMILES. Hit rate of the full screen: of about 280,000 compounds, about 1,700 (0.61%) were called active. Cut-off read from the data, not from the text of the source: active = inhibition mostly above about 24% (no sharp cut-off); inactive = mostly below about 32%. The list comes from a sample in which actives are over-represented; it also holds similar structures and randomly drawn compounds.

For the compound `Cc1ccnc(N2C(=O)c3ccc([N+](=O)[O-])cc3C2=O)c1`, the inhibition (at 10 µM unless noted) was 4.8% (inactive).

`O=C(C1=C[C@H](C2CC2)C[C@H](OCc2ccc(CO)cc2)O1)N1CCN(Cc2ccccc2)CC1`: the inhibition (at 10 µM unless noted) is -5.8% (inactive).

In the case of `O=C(NCc1ccccc1)C1=C[C@@H](c2ccc(C(F)(F)F)cc2)C[C@@H](OCc2ccc(CO)cc2)O1`, the inhibition (at 10 µM unless noted) is -7.3% (inactive).

In the case of `O=C(C1=C[C@H](c2ccc(C(F)(F)F)cc2)C[C@H](OCc2ccc(CO)cc2)O1)N1CCN(Cc2ccccc2)CC1`, the inhibition (at 10 µM unless noted) was 26.9% (active).

On to `CCN1C(=NCC(C)C)N[C@@H](CCc2ccccc2)[C@H](C(=O)NCC(C)C)[C@H]1C`, for which the inhibition (at 10 µM unless noted) was -12.1% (inactive).

`CCC(CC)c1nnc(NC(=O)C2CCN(C(=O)c3ccco3)CC2)s1`: the inhibition (at 10 µM unless noted) is -1% (inactive).

As to `CC(=O)N1CCN(CC(C)(C)NS(=O)(=O)c2ccc(C)cc2)CC1`, under “at 10 µM unless noted”, the inhibition was -1% (inactive).

Consider `COc1ccc(NC(=O)c2sc3nc(C)nc(N4CCN(c5ccccn5)CC4)c3c2C)c(OC)c1`, for which the inhibition (at 10 µM unless noted) was -10.9% (inactive).

In the case of `CC1(C)CCSC(/C=C/c2ccccc2)=N1`, the inhibition reads like this: (at 10 µM) 53.2% (active); (triplicate retest, at 20 µM) 102%.

Consider `CN(C)CCOC1c2ccccc2-c2ccccc21`, for which the inhibition (at 10 µM unless noted) was 6% (inactive).

Take `CCCCOC(=O)Cn1c(=O)n(CC(=O)OCCCC)c2cc(C)ccc21`: the inhibition (at 10 µM unless noted) was -1% (inactive).

In the case of `CCCCCCCCCCOC(=O)Cn1c(COc2ccc(C)cc2)[n+](C)c2ccccc21`, the inhibition (at 10 µM unless noted) was 24.8% (active).

As to `CCCCCCCCCCOC(=O)Cn1c(COc2cccc(OC)c2)[n+](C)c2ccccc21`, under “at 10 µM unless noted”, the inhibition was 36.3% (active).

`COc1cccc(OCC(=O)Nc2ccccc2C(N)=O)c1`: where the note is “at 10 µM unless noted”, the inhibition was 1.7% (inactive).

In the case of `CCCCOC(=O)Cn1c(=N)n(CCN(CC)CC)c2ccccc21`, under “at 10 µM unless noted”, the inhibition is 2.6% (inactive).

`Cc1ccc(OCc2nc3ccccc3n2C)cc1`: the inhibition (at 10 µM unless noted) was 33.1% (inactive).

`O=C(Nc1cccc([N+](=O)[O-])c1)N1CCc2ccccc2C1`: the inhibition (at 10 µM unless noted) was 7.7% (inactive).

Turning to `Oc1c(Cl)cc(Cl)cc1/C=N/c1ncn[nH]1`, the inhibition (at 10 µM unless noted) is 15.3% (inactive).

`CC/C(=N\NC(=O)c1c(C)nc2ccccn12)c1ccc(Cl)cc1`: where the note is “at 10 µM unless noted”, the inhibition is 8.5% (inactive).

Turning to `CCOc1ccc(N(CC(=O)NCCOc2ccccc2OC)S(=O)(=O)c2ccccc2)cc1`, where the note is “at 10 µM unless noted”, the inhibition is 3% (inactive).

Consider `CN(C)c1ccc(-c2nnc(-c3cccnc3)o2)cc1`, for which the inhibition (at 10 µM unless noted) is -3.5% (inactive).

For the compound `O=C(NCc1cccc(C(F)(F)F)c1)c1cccc(S(=O)(=O)N2CCN(Cc3ccccc3)CC2)c1`, where the note is “at 10 µM unless noted”, the inhibition is 9.8% (inactive).

Turning to `CCn1c(=O)c(C(=O)NCc2ccc3c(c2)OCO3)c(O)c2ccccc21`, the inhibition (at 10 µM unless noted) was 4.6% (inactive).

As for `CC(O)C(NS(=O)(=O)c1ccc(Cl)cc1)C(=O)OCc1cc([N+](=O)[O-])cc2c1OCOC2` (configuration not stated), the inhibition (at 10 µM unless noted) is 9.8% (inactive).

With `CCS(=O)(=O)c1cc([N+](=O)[O-])c(Sc2ccccc2N)s1`, the inhibition (at 10 µM unless noted) was 6.4% (inactive).

In the case of `Nc1ccccc1SCc1cc([N+](=O)[O-])cc2c1OCOC2`, where the note is “at 10 µM unless noted”, the inhibition was 23.8% (active).

The record behind these values is PubChem BioAssay AID2071 (Sanford-Burnham Center for Chemical Genomics, 2009).
